Source: PubChem BioAssay (Tox21)
Several values for one entry are separate records, joined by “and”; a condition that tells them apart may be missing. Equal entries are not always repeated. Records with an inconclusive call do not appear. Activity calls are given as the source filed them. Calls follow the shape of the dose curve; as a rule, active = well fitted cell-killing curve with a large enough effect in the repeat runs; inconclusive = weak or mixed curves, or effect the other way; inactive = no such curve, though single readings can be large or run the other way.

Experiment: qHTS assay to identify small molecule antagonists of the glucocorticoid receptor (GR) signaling pathway - cell viability counter screen (AID 720693); also: nearly all actives have a fitted effect of over 55% in size
Details: GR-bla HeLa viability, CellTiter-Glo luminescence, 18 h, with 5 nM dexamethasone present; series mostly up to 58.5 µM; viability change, negative = cytotoxic: at the top concentration
% is scaled to controls: 0 for no effect and ±100 for the full control effect.

Row | Structure (SMILES) | viability change, negative = cytotoxic | Potency
1 | COC(C)(C)C | 0.811% (inactive) | 
2 | CCOP(=S)(OCC)Oc1ncn(-c2ccccc2)n1 | 1.37% (inactive) | 
3 | CC(Cl)(Cl)[N+](=O)[O-] | -0.616% (inactive) | 
4 | Cc1cnc[nH]1 | 0.473% (inactive) | 
5 | CC1=C(C(=O)Nc2ccccc2)S(=O)(=O)CCO1 | -20.6% (inactive) | 
6 | O=C1c2ccccc2C(=O)c2ccccc21 | -8.97% (inactive) | 
7 | CC(C)CC#N | -1.27% [at 78.9 µM] (inactive) | 
8 | CNC(=O)Oc1ccc(N(C)C)c(C)c1 | 2.23% (inactive) | 
9 | N#CC(Cl)(Cl)Cl | 1.6% (inactive) | 
10 | ClC(Cl)(Cl)C(Cl)(Cl)Cl | 14% [at 78.9 µM] (inactive) | 
11 | Cc1nc(N)nc(N)n1 | -9.16% [at 78.9 µM] (inactive) | 
12 | c1cc[c]([Hg][c]2ccccc2)cc1 | 17% (inactive) | 
13 | N#Cc1ccncc1 | -6.51% [at 78.9 µM] (inactive) | 
14 | C[C@H]1CCC[C@H](O)CCCCCc2cc(O)cc(O)c2C(=O)O1 |  | inactive
15 | Cc1ccccc1CO[C@@H]1C[C@@]2(C(C)C)CC[C@]1(C)O2 | -4.4% (inactive) | 
16 | Nc1ccccc1Cl | -1.15% (inactive) | 
17 | CC1(C)COP(Oc2ccccc2)OC1 | 0.396% (inactive) | 
18 | CCCCOP(=O)(O)OCCCC | 0.343% (inactive) | 

Row | Structure (SMILES) | viability change, negative = cytotoxic | Potency
19 | O=C(O)c1ccc2[nH]cc(CCCCN3CC=C(c4ccccc4)CC3)c2c1 | -10.4% (inactive) | 
20 | CCN(CC)C(C)C(=O)c1ccccc1 (stereo not given) | 23.2% (inactive) | 
21 | CCCCc1c(C)nc(NCC)[nH]c1=O | 10.1% (inactive) | 
22 | CN1CCC(O)(c2ccc(F)cc2)C(C(=O)c2ccc(F)cc2)C1 (stereo not given) | -2.39% (inactive) | 
23 | CCCCc1ccc(O)cc1 | 15% (inactive) | 
24 | O=[N+]([O-])c1cccc2c([N+](=O)[O-])cccc12 | -1.84% [at 78.9 µM] (inactive) | 
25 | COP(N)(=S)Oc1ccccc1C(=O)OC(C)C (stereo not given) | 21.6% (inactive) | 
26 | O=C(Nc1ccccc1)c1ccccc1I | 6.76% (inactive) | 
27 | COc1ncc(F)c2nc(S(=O)(=O)Nc3c(F)cccc3F)nn12 | 2.02% (inactive) | 
28 | CCCSC(=O)N(CCC)CCC | 6.52% (inactive) | 
29 | CCC(=O)c1ccccc1 | -3.98% (inactive) | 
30 | c1cc2c(c(N3CCNCC3)c1)OCCO2 | 8.4% (inactive) | 
31 | COC(=O)C(c1ccccc1)C1CCCCN1 (stereo not given) |  | inactive
32 | CCCCCCI | -7.27% (inactive) | 
33 | COc1cc(OC)nc(Oc2cccc(Oc3nc(OC)cc(OC)n3)c2C(=O)O)n1 | 8.67% (inactive) | 
34 | CNC(=O)Oc1ccccc1C1OCCO1 | -16.5% (inactive) | 
35 | C#C[C@]1(O)C=C[C@H]2[C@@H]3CCC4=CC(=O)CC[C@@H]4[C@H]3CC[C@@]21CC | -14.1% (inactive) | 

Experiment: qHTS assay for identifying genotoxic compounds that show differential cytotoxicity against isogenic chicken DT40 cell lines with known DNA damage response pathways - wild type cell line (AID 743012); also: nearly all actives have a fitted effect of over 60% in size; also: potency is read from the fitted curve at half-maximal effect
Details: DT40 wild type chicken cells viability, CellTiter-Glo, 40 h; series mostly up to 68.4 µM; activity change, negative = cytotoxicity: at the top concentration
How it was run: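 Luminescent ATP viability signal (CellTiter-Glo, 30 min RT) recorded after wild type DT40 cells were incubated with compounds for 40 h at 37 C/5% CO2.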

Row | Structure (SMILES) | activity change, negative = cytotoxicity | Potency
36 | COC(C)(C)C | 8.77% (inactive) | 
37 | CCOP(=S)(OCC)Oc1ncn(-c2ccccc2)n1 |  | 61.1 µM (active)
38 | CC(Cl)(Cl)[N+](=O)[O-] | 0.224% (inactive) | 
39 | Cc1cnc[nH]1 | 2.54% (inactive) | 
40 | CC1=C(C(=O)Nc2ccccc2)S(=O)(=O)CCO1 |  | 15.3 µM (active)
41 | O=C1c2ccccc2C(=O)c2ccccc21 | 13.8% (inactive) | 
42 | CC(C)CC#N | -2.1% [at 95 µM] (inactive) | 
43 | CNC(=O)Oc1ccc(N(C)C)c(C)c1 |  | 54.5 µM (active)
44 | N#CC(Cl)(Cl)Cl | 3.04% (inactive) | 
45 | ClC(Cl)(Cl)C(Cl)(Cl)Cl | -0.828% [at 95 µM] (inactive) | 
46 | Cc1nc(N)nc(N)n1 | -8.04% [at 95 µM] (inactive) | 
47 | c1cc[c]([Hg][c]2ccccc2)cc1 |  | 0.273 µM (active)
48 | N#Cc1ccncc1 | 15.3% [at 95 µM] (inactive) | 
49 | C[C@H]1CCC[C@H](O)CCCCCc2cc(O)cc(O)c2C(=O)O1 |  | 18.8 µM (active) and 61.6 µM (active)
50 | Cc1ccccc1CO[C@@H]1C[C@@]2(C(C)C)CC[C@]1(C)O2 |  | 43.3 µM (active)
51 | Nc1ccccc1Cl | 1.26% (inactive) | 
52 | CC1(C)COP(Oc2ccccc2)OC1 | 10.9% (inactive) | 
53 | CCCCOP(=O)(O)OCCCC | 12.5% (inactive) | 

Row | Structure (SMILES) | activity change, negative = cytotoxicity | Potency
54 | O=C(O)c1ccc2[nH]cc(CCCCN3CC=C(c4ccccc4)CC3)c2c1 | -10.2% (inactive) | 
55 | CCN(CC)C(C)C(=O)c1ccccc1 (stereo not given) | 17.3% (inactive) | 
56 | CCCCc1c(C)nc(NCC)[nH]c1=O | 17.9% (inactive) | 
57 | CN1CCC(O)(c2ccc(F)cc2)C(C(=O)c2ccc(F)cc2)C1 (stereo not given) |  | 9.44 µM (active)
58 | CCCCc1ccc(O)cc1 | -12.8% (inactive) | 
59 | O=[N+]([O-])c1cccc2c([N+](=O)[O-])cccc12 | -2.19% [at 95 µM] (inactive) | 
60 | COP(N)(=S)Oc1ccccc1C(=O)OC(C)C (stereo not given) | 25% (inactive) | 
61 | O=C(Nc1ccccc1)c1ccccc1I |  | 48.6 µM (active)
62 | COc1ncc(F)c2nc(S(=O)(=O)Nc3c(F)cccc3F)nn12 | 24.7% (inactive) | 
63 | CCCSC(=O)N(CCC)CCC | 3.36% (inactive) | 
64 | CCC(=O)c1ccccc1 | 10.4% (inactive) | 
65 | c1cc2c(c(N3CCNCC3)c1)OCCO2 | -0.652% (inactive) | 
66 | COC(=O)C(c1ccccc1)C1CCCCN1 (stereo not given) |  | inactive
67 | CCCCCCI | -3.57% (inactive) | 
68 | COc1cc(OC)nc(Oc2cccc(Oc3nc(OC)cc(OC)n3)c2C(=O)O)n1 | 20.5% (inactive) | 
69 | CNC(=O)Oc1ccccc1C1OCCO1 | 4.39% (inactive) | 
70 | C#C[C@]1(O)C=C[C@H]2[C@@H]3CCC4=CC(=O)CC[C@@H]4[C@H]3CC[C@@]21CC |  | 23.7 µM (active)
